Where “and” joins values, the source holds several entries; their conditions need not be identical. Equal values may be shown once. Results filed as inconclusive are left out. Calls of active or inactive are those of the source. Unless noted, calls come from the whole dose curve; as a rule, active = well fitted curve in the direction sought with a large enough effect in the repeat runs; inconclusive = weak or mixed curves; inactive = no such curve, though single readings can be large; an effect the other way counts as inactive or inconclusive.
Tests used:
[1] = biological target: Progesterone receptor (Homo sapiens) (UniProt P06401); experiment: qHTS assay to identify small molecule agonists of the progesterone receptor (PR) signaling pathway (AID 1346784; calls by dose curve; note: nearly all actives have a fitted effect of over 30% in size; note: potency is the fitted concentration of half-maximal effect; for activation: % is set by controls: 0 for no effect and ±100 for the full control effect)
Progesterone receptor (Homo sapiens), sequence (P06401 whole entry, looked up): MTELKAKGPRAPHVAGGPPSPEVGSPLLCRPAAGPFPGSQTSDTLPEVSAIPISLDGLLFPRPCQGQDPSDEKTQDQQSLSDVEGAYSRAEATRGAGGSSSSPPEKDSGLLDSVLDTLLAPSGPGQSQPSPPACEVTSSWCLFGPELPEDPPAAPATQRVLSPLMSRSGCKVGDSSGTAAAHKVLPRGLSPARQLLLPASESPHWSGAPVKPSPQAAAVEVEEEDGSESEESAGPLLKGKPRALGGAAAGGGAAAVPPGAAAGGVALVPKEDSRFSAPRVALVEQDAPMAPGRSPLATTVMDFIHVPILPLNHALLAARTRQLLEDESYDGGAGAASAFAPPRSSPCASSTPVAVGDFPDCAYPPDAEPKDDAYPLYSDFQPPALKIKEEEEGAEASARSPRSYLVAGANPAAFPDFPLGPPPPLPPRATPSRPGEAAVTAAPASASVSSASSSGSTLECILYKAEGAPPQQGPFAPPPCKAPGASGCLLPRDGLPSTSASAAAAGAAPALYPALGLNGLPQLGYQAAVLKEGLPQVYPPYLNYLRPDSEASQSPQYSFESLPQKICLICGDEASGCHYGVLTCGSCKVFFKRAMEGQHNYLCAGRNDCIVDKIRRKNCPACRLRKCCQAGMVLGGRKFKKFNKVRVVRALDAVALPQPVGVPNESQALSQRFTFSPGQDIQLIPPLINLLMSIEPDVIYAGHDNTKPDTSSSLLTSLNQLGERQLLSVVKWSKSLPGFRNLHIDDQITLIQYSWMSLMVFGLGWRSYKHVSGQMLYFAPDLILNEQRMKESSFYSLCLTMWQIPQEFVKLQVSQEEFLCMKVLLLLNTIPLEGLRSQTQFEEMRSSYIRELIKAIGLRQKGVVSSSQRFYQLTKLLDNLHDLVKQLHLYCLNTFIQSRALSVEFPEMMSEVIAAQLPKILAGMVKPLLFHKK
Outline: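 The screen uses PR-UAS-bla HEK 293T cells in charcoal-stripped serum (2%). Compounds are applied for 16 hr at 37C after a 6 hr pre-incubation, and reporter activity is detected with a FRET beta-lactamase substrate after 2 hr at room temperature.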

[2] = qHTS assay to identify small molecule antagonists of the progesterone receptor (PR) signaling pathway - cell viability counter screen (AID 1346798); note: nearly all actives have a fitted effect of over 50% in size; note: potency is the fitted concentration of half-maximal effect
Outline: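 Viability was determined by ATP-based luminescence (CellTiter-Glo) in PR-UAS-bla HEK293T cells cultured in 2% charcoal-stripped serum and incubated 16 hr with compounds under R5020 stimulation.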

[3] = qHTS assay to identify small molecule agonists of the progesterone receptor (PR) signaling pathway - cell viability counter screen (AID 1346799; calls by dose curve; note: nearly all actives have a fitted effect of over 45% in size; note: potency is the fitted concentration of half-maximal effect)
Outline: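 Viability was scored by ATP luminescence (CellTiter-Glo, 30 min, room temperature) in the same wells used for the reporter readout, after 16 hr compound exposure of PR-UAS-bla HEK293T cells.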

[4] = qHTS assay to identify small molecule antagonists of the TGF-beta/Smad signaling pathway - cell viability counter screen (AID 1346824); note: nearly all actives have a fitted effect of over 50% in size; note: potency is the fitted concentration of half-maximal effect
Outline: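 SBE-bla HEK 293T cells were plated overnight at 37 C, then given compounds in DMSO plus TGF-beta1 (added as 0.25 ng/mL solution) for 5 hr. After the bla read, CellTiter-Glo was added to the same wells and luminescence read after 30 min at room temperature.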

[5] = qHTS assay to identify small molecule agonists of the TGF-beta/Smad signaling pathway - cell viability counter screen (AID 1346829); note: nearly all actives have a fitted effect of over 45% in size; note: potency is the fitted concentration of half-maximal effect
Outline: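 Same-well cytotoxicity: CellTiter-Glo added after the 2 hr room-temperature beta-lactamase substrate step, luminescence measured 30 min later; cells had 5 hr of compound at 37 C.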

[6] = biological target: Thyrotropin-releasing hormone receptor (Homo sapiens) (UniProt P34981); experiment: qHTS assay to identify small molecule antagonists of the thyrotropin-releasing hormone receptor (TRHR) signaling pathway (AID 1346877; active = well fitted inhibition curve with a large enough effect in the repeat runs, not every such curve was filed as active; note: series mostly up to about 51 µM; % is set by controls: 0 for no effect and ±100 for the full control effect)
Thyrotropin-releasing hormone receptor (Homo sapiens), sequence (P34981 whole entry, looked up): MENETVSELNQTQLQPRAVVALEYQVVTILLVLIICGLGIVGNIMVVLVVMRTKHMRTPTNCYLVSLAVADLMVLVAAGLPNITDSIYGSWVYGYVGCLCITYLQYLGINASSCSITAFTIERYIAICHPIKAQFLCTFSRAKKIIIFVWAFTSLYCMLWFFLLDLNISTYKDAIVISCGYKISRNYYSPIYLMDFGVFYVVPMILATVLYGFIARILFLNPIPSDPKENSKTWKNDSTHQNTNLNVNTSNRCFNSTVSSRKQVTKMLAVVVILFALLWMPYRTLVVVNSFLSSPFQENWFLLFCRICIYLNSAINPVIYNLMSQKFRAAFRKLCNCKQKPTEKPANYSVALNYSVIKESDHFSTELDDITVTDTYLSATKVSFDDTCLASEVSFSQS
Outline: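 TRHR-expressing HEK293 cells loaded with calcium dye for 2 h at 37 C; compounds pre-incubated 5 min at room temperature before TRH challenge at 1 nM final. Intracellular calcium fluorescence read kinetically for 3 min; 15 concentrations in triplicate.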

[7] = Human pregnane X receptor (PXR) small molecule agonists, qHTS cell viability counter screen (AID 1346977); note: nearly all actives have a fitted effect of over 50% in size; note: potency is the fitted concentration of half-maximal effect
Outline: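 HepG2 cells stably carrying the PXR-Luc reporter are cultured with 5% charcoal-stripped FBS and treated with compounds for 24hr. CellTiter-Fluor is added at 23hr and fluorescence is read after 1hr.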

[8] = Caspase-3/7 induction in HepG2 cells by small molecules, qHTS assay (AID 1346978); note: nearly all actives have a fitted effect of over 15% in size; note: potency is the fitted concentration of half-maximal effect
Outline: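 Wild-type HepG2 cells (2,000/well) were settled 5 h at 37 C, 5% CO2, then exposed to compounds in DMSO for 17 h. Caspase-3/7 activity was read by luminescence 30 min after adding Caspase-Glo 3/7 reagent at room temperature.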

[9] = Caspase-3/7 induction in CHO-K1 cells by small molecules, qHTS cell viability counter screen (AID 1346979); note: nearly all actives have a fitted effect of over 35% in size; note: potency is the fitted concentration of half-maximal effect
Outline: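 Seeding: 1,500 CHO-K1 cells/well. Rest: 5hr, 37C. Treatment: compounds in DMSO, 16hr. Read: CellTiter-Fluor, 1hr, fluorescence.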

[10] = Caspase-3/7 induction in CHO-K1 cells by small molecules, qHTS assay (AID 1346980); note: nearly all actives have a fitted effect of over 15% in size; note: potency is the fitted concentration of half-maximal effect
Outline: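 Wild-type cells were seeded at 1,500 per well and settled 5 hr at 37 C, 5% CO2, then exposed to DMSO-dissolved compounds for 17 hr. Caspase-Glo 3/7 reagent was added, and luminescence was read after 30min at room temperature.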

[11] = Caspase-3/7 induction in HepG2 cells by small molecules, qHTS cell viability counter screen (AID 1346981); note: nearly all actives have a fitted effect of over 30% in size; note: potency is the fitted concentration of half-maximal effect
Outline: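 Wild-type HepG2 cells, 2,000/well, settled 5 hr at 37 C, 5% CO2 before compound addition. Viability read by CellTiter-Fluor fluorescence, reagent added after 16 hr compound exposure, then 1 hr at 37C, in the same wells as the caspase read.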

[12] = biological target: Cytochrome P450 2C19 (Homo sapiens) (UniProt P33261); experiment: Cytochrome P450 Family 2 Subfamily C Member 19 (CYP2C19) small molecule antagonists: luciferase reporter qHTS assay (AID 1671197); note: nearly all actives have a fitted effect of over 65% in size; note: potency is the fitted concentration of half-maximal effect
Cytochrome P450 2C19 (Homo sapiens), sequence (P33261 whole entry, looked up): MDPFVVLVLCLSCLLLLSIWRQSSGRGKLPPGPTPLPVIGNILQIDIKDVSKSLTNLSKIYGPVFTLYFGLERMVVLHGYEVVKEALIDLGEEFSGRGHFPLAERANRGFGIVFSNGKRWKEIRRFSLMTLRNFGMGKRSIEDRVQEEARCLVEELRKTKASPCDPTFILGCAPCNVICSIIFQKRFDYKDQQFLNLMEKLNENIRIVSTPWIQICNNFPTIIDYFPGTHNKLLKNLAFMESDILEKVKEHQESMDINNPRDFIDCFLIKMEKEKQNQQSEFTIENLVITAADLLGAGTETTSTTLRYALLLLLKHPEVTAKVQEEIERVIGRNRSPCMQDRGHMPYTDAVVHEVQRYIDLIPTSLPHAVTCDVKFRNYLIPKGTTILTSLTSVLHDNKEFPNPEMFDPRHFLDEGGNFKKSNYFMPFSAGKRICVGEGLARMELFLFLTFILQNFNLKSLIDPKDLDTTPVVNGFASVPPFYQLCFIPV
Outline: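 Quantitative high-throughput screen of the Tox21 library using CYP2C19 with proluciferin substrate. Reaction: NADPH regeneration, 37C, 1 h, after 10 min compound preincubation at room temperature. Readout: luminescence.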

[13] = qHTS assay to identify small molecule agonists of the TGF-beta/Smad signaling pathway (AID 1346859; active = well fitted activation curve with a large enough effect in the signal ratio in the repeat runs, not every such curve was filed as active; the % refers to the signal ratio; note: series mostly up to about 77 µM; % is set by controls: 0 for no effect and ±100 for the full control effect)
Outline: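 Dual-wavelength fluorescence (460/530 nm emission) quantified beta-lactamase expression under the Smad binding element in HEK 293T cells following 5 hr compound treatment at 37 C.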

[14] = biological target: Thyrotropin-releasing hormone receptor (Homo sapiens) (UniProt P34981); experiment: qHTS assay to identify small molecule agonists of the thyrotropin-releasing hormone receptor (TRHR) signaling pathway (AID 1346891; calls by dose curve; note: series mostly up to about 58 µM; % is set by controls: 0 for no effect and ±100 for the full control effect)
Outline: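 Kinetic fluorescence (3 min, 1 s intervals) reported intracellular calcium after compound transfer onto TRHR-Hek293 cells pre-loaded with dye for 2 h at 37 °C.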

[15] = biological target: Nuclear receptor subfamily 1 group I member 2 (Homo sapiens) (UniProt O75469); experiment: Human pregnane X receptor (PXR) small molecule agonists, qHTS assay (AID 1346982); note: nearly all actives have a fitted effect of over 35% in size; note: potency is the fitted concentration of half-maximal effect
Nuclear receptor subfamily 1 group I member 2 (Homo sapiens), sequence (O75469 whole entry, looked up): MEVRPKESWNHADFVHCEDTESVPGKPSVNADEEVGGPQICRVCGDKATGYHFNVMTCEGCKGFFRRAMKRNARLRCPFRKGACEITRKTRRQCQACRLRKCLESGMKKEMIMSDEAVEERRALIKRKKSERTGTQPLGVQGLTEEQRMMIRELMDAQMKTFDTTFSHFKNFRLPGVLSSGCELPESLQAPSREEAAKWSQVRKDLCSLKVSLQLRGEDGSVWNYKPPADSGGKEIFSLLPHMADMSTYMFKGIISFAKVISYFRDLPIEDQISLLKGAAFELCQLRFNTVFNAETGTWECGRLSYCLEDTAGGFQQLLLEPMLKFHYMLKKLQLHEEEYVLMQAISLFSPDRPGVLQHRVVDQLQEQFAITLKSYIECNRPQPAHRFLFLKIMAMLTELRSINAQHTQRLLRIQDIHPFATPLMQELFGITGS
Outline: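 PXR-Luc HepG2 reporter cells (CYP3A4-driven luciferase) in 5% charcoal-stripped FBS medium, plated 5 h before compound addition, then treated 24 h at 37C. Luciferase read by ONE-Glo luminescence after 30 min at room temperature.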

[16] = biological target: Cytochrome P450 2D6 (Homo sapiens) (UniProt P10635); experiment: Cytochrome P450 Family 2 Subfamily D Member 6 (CYP2D6) small molecule antagonists: luciferase reporter qHTS assay (AID 1671196); note: nearly all actives have a fitted effect of over 50% in size; note: potency is the fitted concentration of half-maximal effect
Cytochrome P450 2D6 (Homo sapiens), sequence (P10635 whole entry, looked up): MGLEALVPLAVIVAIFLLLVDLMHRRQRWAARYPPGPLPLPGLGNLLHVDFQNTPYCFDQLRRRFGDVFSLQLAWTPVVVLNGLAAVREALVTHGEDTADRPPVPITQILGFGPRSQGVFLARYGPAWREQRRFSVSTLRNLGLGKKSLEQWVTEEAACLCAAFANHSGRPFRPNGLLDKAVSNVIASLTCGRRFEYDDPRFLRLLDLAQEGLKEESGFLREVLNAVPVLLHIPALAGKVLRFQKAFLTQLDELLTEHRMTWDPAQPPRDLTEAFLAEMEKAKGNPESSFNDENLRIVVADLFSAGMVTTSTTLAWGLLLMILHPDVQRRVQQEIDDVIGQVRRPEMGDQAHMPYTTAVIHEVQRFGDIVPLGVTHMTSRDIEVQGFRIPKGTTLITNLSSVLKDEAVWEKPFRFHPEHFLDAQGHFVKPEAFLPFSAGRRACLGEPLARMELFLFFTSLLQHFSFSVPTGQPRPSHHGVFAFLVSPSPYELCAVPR
Outline: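 Cell-free P450-Glo system: CYP2D6 with proluciferin substrate was pre-incubated with compound for 10 min, then reacted with NADPH regeneration for 1 h at room temperature. Luciferin product was detected after 20 min, and data were reported as relative luminescence units.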

[17] = biological target: Progesterone receptor (Homo sapiens) (UniProt P06401); experiment: qHTS assay to identify small molecule antagonists of the progesterone receptor (PR) signaling pathway (AID 1346795; active = well fitted inhibition curve with a large enough effect in the signal ratio in the repeat runs, not every such curve was filed as active; the % refers to the signal ratio; note: potency is the fitted concentration of half-maximal effect)
Outline: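 After 6 hr plating at 37C in 2% stripped-serum medium, PR-UAS-bla HEK293T cells got compounds, then 1 nM R5020. Sixteen hours later, LiveBLAzer substrate was applied for 2 hr at room temperature and fluorescence was recorded.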

[18] = biological target: Nuclear receptor subfamily 1 group I member 2 (Homo sapiens) (UniProt O75469); experiment: CYP3A4 induction through human pregnane X receptor (PXR) by small molecules, qHTS assay (AID 1346984); note: % is set by controls: 0 for no effect and ±100 for the full control effect; nearly all actives have a fitted effect of over 40% in size
Outline: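 DPX-2 HepG2 cells carrying a PXR response element and CYP3A4-promoter luciferase construct, treated with compounds 24 hr at 37C. Then P450-Glo CYP3A4 Luciferin-IPA substrate (3uM final) for 3 hr at 37C, One-Glo added, luminescence read.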

[19] = biological target: Nuclear receptor subfamily 1 group I member 2 (Homo sapiens) (UniProt O75469); experiment: Human pregnane X receptor (PXR) activation by small molecules, qHTS assay (AID 1346985); note: % is set by controls: 0 for no effect and ±100 for the full control effect; nearly all actives have a fitted effect of over 40% in size
Outline: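 DPX-2 cells (HepG2 co-transfected with a PXR response element and a CYP3A4-promoter luciferase construct) were seeded at 2,000 per well, rested 5 hr at 37C, then exposed to DMSO-dissolved compounds for 24 hr. Activation was read as luciferase luminescence.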

Clc1nnc(Cl)c2ccccc12
inactive: Potency [1] | Potency [2] | Potency [3] | Potency [4] | Potency [5] | Potency [6] | Potency [7] | Potency [8] | Potency [9] | Potency [10] | Potency [11] | Potency [12]

O=C(O)O
inactive: viability change, negative = cytotoxic [4] 7.39% [at 6.97 µM] | activity change, negative = cytotoxicity [5] 8.74% [at 6.97 µM] | activation [13] 4.78% [at 6.97 µM] | activity, negative = inhibition [6] 1.6% [at 4.65 µM] | activation [14] -0.122% [at 5.23 µM] | activity change, negative = cytotoxicity [7] 1.04% [at 8.39 µM] | caspase activation [8] 0.0124% [at 8.39 µM] | activity change, negative = cytotoxicity [9] 0.8% [at 8.39 µM] | caspase-3/7 activation [10] 0.298% [at 8.39 µM] | activity change, negative = cytotoxicity [11] -0.291% [at 8.39 µM] | activation [15] 4.39% [at 8.39 µM] | activity change, negative = inhibition [16] -1.63% [at 10.5 µM]
active: Potency [1] 0.373 µM | Potency [12] 3.86 µM

Clc1ccnc(Cl)n1
inactive: Potency [1] | Potency [3] | Potency [4] | Potency [5] | Potency [13] | Potency [6] | outcome [14] | Potency [7] | Potency [8] | Potency [9] | Potency [10] | Potency [11] | Potency [15] | Potency [16] | Potency [12]

O=[N+]([O-])c1ccc(O)cc1C(F)(F)F
inactive: Potency [1] | Potency [2] | Potency [4] | Potency [5] | Potency [13] | Potency [6] | outcome [14] | Potency [8] | Potency [10]
active: Potency [7] 48.6 µM | Potency [9] 24.3 µM | Potency [11] 43.3 µM | Potency [16] 14.2 µM

CN(C)c1ccc(C(=C2C=CC(=[N+](C)C)C=C2)c2ccc(N(C)C)cc2)cc1
active: Potency [17] 19.3 µM | Potency [2] 24.2 µM and 30.6 µM and 21.1 µM | Potency [3] 27.2 µM and 21.1 µM | Potency [4] 19.4 µM and 43.6 µM and 19 µM | Potency [5] 19.4 µM and 49 µM and 23.9 µM | Potency [7] 3.84 µM and 2.73 µM and 6.68 µM | Potency [8] 19.2 µM and 27.3 µM and 26.6 µM | Potency [9] 1.71 µM and 686 nM and 2.37 µM | Potency [10] 7.66 µM and 6.11 µM and 8.41 µM | Potency [11] 17.1 µM and 9.69 µM and 8.41 µM | Potency [15] 2.42 µM | Potency [12] 19.9 µM and 22.4 µM and 21.9 µM
inactive: Potency [18] | Potency [19]

CC(=O)[C@H]1CC[C@H]2[C@@H]3CCC4=CC(=O)CC[C@]4(C)[C@H]3CC[C@]12C
inactive: Potency [7] | Potency [8] | Potency [10] | Potency [11]
active: Potency [2] 54.2 µM | Potency [3] 60.8 µM | Potency [9] 54.2 µM and 48.6 µM | Potency [16] 15.8 µM and 39.9 µM | Potency [12] 3.54 µM and 3.99 µM
